Results reported in the supplement of paper PMC7261846.
Structures can show the parent of a compound that is named as a salt. ± gives the uncertainty stated by the source.

System: Candida albicans SNY425 biofilm
Test: biofilm OD600 with compound plus antifungal (OD600 (absorbance)); higher = more biofilm remaining
[1] = assay detail: disruption of 24-h mature biofilm (compound + antifungal for a second 24 h)
[2] = assay detail: sustained inhibition (compound + antifungal during 90-min adherence and 24-h growth)

Compound | biofilm OD600 [1] | biofilm OD600 [2]
CC[C@H](C)[C@H](N)C(=O)N1CCSC1 [P32/98 hemifumarate salt] + C[C@@H]1[C@H](O)[C@@H](C)/C=C/C=C/C=C/C=C/C=C/C=C/C=C/[C@H](O[C@@H]2O[C@H](C)[C@@H](O)[C@H](N)[C@@H]2O)C[C@@H]2O[C@](O)(C[C@@H](O)C[C@@H](O)[C@H](O)CC[C@@H](O)C[C@@H](O)CC(=O)O[C@H]1C)C[C@H](O)[C@H]2C(=O)O [amphotericin B] (first compound 12.5 µM) | 0.259 ± 0.014 | 0.181 ± 0.0051
CC(C)CC(=O)N[C@H](C(=O)N[C@H](C(=O)N[C@@H](CC(C)C)[C@@H](O)CC(=O)N[C@@H](C)C(=O)N[C@@H](CC(C)C)[C@@H](O)CC(=O)O)C(C)C)C(C)C [Pepstatin A] + C[C@@H]1[C@H](O)[C@@H](C)/C=C/C=C/C=C/C=C/C=C/C=C/C=C/[C@H](O[C@@H]2O[C@H](C)[C@@H](O)[C@H](N)[C@@H]2O)C[C@@H]2O[C@](O)(C[C@@H](O)C[C@@H](O)[C@H](O)CC[C@@H](O)C[C@@H](O)CC(=O)O[C@H]1C)C[C@H](O)[C@H]2C(=O)O [amphotericin B] (first compound 12.5 µM) | 0.272 ± 0.0097 | 0.199 ± 0.011
CC1CNc2c(cccc2S(=O)(=O)N[C@@H](CCCNC(=N)N)C(=O)N2CC[C@@H](C)C[C@@H]2C(=O)O)C1 (some centres undefined) [Argatroban] + CC[C@H](C)C[C@H](C)CCCCCCCCC(=O)N[C@H]1C[C@@H](O)[C@@H](NCCN)NC(=O)[C@@H]2[C@@H](O)CCN2C(=O)[C@H]([C@H](O)CCN)NC(=O)[C@H]([C@H](O)[C@@H](O)c2ccc(O)cc2)NC(=O)[C@@H]2C[C@@H](O)CN2C(=O)[C@H]([C@@H](C)O)NC1=O [caspofungin] (first compound 12.5 µM) | 0.285 ± 0.017 | 0.182 ± 0.0063
C[C@]1(Cn2ccnn2)[C@H](C(=O)O)N2C(=O)C[C@H]2S1(=O)=O [Tazobactam] + OC(Cn1cncn1)(Cn1cncn1)c1ccc(F)cc1F [fluconazole] (first compound 12.5 µM) | 0.283 ± 0.011 | 0.12 ± 0.0072
CCN1C(=O)C=CC1=O [N-Ethylmaleimide] + OC(Cn1cncn1)(Cn1cncn1)c1ccc(F)cc1F [fluconazole] (first compound 4 µM) | 0.278 ± 0.0073 | 0.113 ± 0.011
CCCC[C@@H](C=O)NC(=O)OC(C)(C)C + CC[C@H](C)C[C@H](C)CCCCCCCCC(=O)N[C@H]1C[C@@H](O)[C@@H](NCCN)NC(=O)[C@@H]2[C@@H](O)CCN2C(=O)[C@H]([C@H](O)CCN)NC(=O)[C@H]([C@H](O)[C@@H](O)c2ccc(O)cc2)NC(=O)[C@@H]2C[C@@H](O)CN2C(=O)[C@H]([C@@H](C)O)NC1=O [caspofungin] (first compound 12.5 µM) | 0.254 ± 0.0097 | 0.167 ± 0.0058
COC(=O)C[C@H](NC(=O)[C@H](C)NC(=O)[C@@H](NC(=O)OCc1ccccc1)C(C)C)C(=O)CF + C[C@@H]1[C@H](O)[C@@H](C)/C=C/C=C/C=C/C=C/C=C/C=C/C=C/[C@H](O[C@@H]2O[C@H](C)[C@@H](O)[C@H](N)[C@@H]2O)C[C@@H]2O[C@](O)(C[C@@H](O)C[C@@H](O)[C@H](O)CC[C@@H](O)C[C@@H](O)CC(=O)O[C@H]1C)C[C@H](O)[C@H]2C(=O)O [amphotericin B] (first compound 12.5 µM) | 0.296 ± 0.013 | 0.184 ± 0.011
CC(C)CN(C[C@@H](O)[C@H](Cc1ccccc1)NC(=O)O[C@H]1CCOC1)S(=O)(=O)c1ccc(N)cc1 [amprenavir] + C[C@@H]1[C@H](O)[C@@H](C)/C=C/C=C/C=C/C=C/C=C/C=C/C=C/[C@H](O[C@@H]2O[C@H](C)[C@@H](O)[C@H](N)[C@@H]2O)C[C@@H]2O[C@](O)(C[C@@H](O)C[C@@H](O)[C@H](O)CC[C@@H](O)C[C@@H](O)CC(=O)O[C@H]1C)C[C@H](O)[C@H]2C(=O)O [amphotericin B] (first compound 12.5 µM) | 0.283 ± 0.009 | 0.232 ± 0.011
CC1(C)C[C@@H]1C(=O)N/C(=C\CCCCSC[C@H](N)C(=O)O)C(=O)O [Cilastatin] + C[C@@H]1[C@H](O)[C@@H](C)/C=C/C=C/C=C/C=C/C=C/C=C/C=C/[C@H](O[C@@H]2O[C@H](C)[C@@H](O)[C@H](N)[C@@H]2O)C[C@@H]2O[C@](O)(C[C@@H](O)C[C@@H](O)[C@H](O)CC[C@@H](O)C[C@@H](O)CC(=O)O[C@H]1C)C[C@H](O)[C@H]2C(=O)O [amphotericin B] (first compound 12.5 µM) | 0.293 ± 0.012 | 0.211 ± 0.015
N[C@H](C(=O)O)[C@@H]1CC(Cl)=NO1 [Acivicin] + CC[C@H](C)C[C@H](C)CCCCCCCCC(=O)N[C@H]1C[C@@H](O)[C@@H](NCCN)NC(=O)[C@@H]2[C@@H](O)CCN2C(=O)[C@H]([C@H](O)CCN)NC(=O)[C@H]([C@H](O)[C@@H](O)c2ccc(O)cc2)NC(=O)[C@@H]2C[C@@H](O)CN2C(=O)[C@H]([C@@H](C)O)NC1=O [caspofungin] (first compound 4 µM) | 0.296 ± 0.012 | 0.163 ± 0.0049
O=C1Nc2ccc([N+](=O)[O-])cc2C1=O [5-Nitroisatin] + OC(Cn1cncn1)(Cn1cncn1)c1ccc(F)cc1F [fluconazole] (first compound 12.5 µM) | 0.249 ± 0.0083 | 0.107 ± 0.011
NCCCC[C@H](N[C@@H](CCc1ccccc1)C(=O)O)C(=O)N1CCC[C@H]1C(=O)O [Lisinopril] + C[C@@H]1[C@H](O)[C@@H](C)/C=C/C=C/C=C/C=C/C=C/C=C/C=C/[C@H](O[C@@H]2O[C@H](C)[C@@H](O)[C@H](N)[C@@H]2O)C[C@@H]2O[C@](O)(C[C@@H](O)C[C@@H](O)[C@H](O)CC[C@@H](O)C[C@@H](O)CC(=O)O[C@H]1C)C[C@H](O)[C@H]2C(=O)O [amphotericin B] (first compound 12.5 µM) | 0.27 ± 0.012 | 0.173 ± 0.014
